This passage reports Potency results from PubChem BioAssay (NCATS).

SMILES strings stand for the structures. The source made the active and inactive calls. The rule behind the calls is not given here.
Potency is the fitted concentration of half-maximal effect.

This assay has as its system HIV-1 nucleocapsid protein NCp7 (binding to TG oligonucleotide). Briefly: HIV Nucleocapsid (AID 346).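 Note: potency is for inhibitors that block NC binding and lower polarization.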 Particulars: HIV-1 NC / fluorescein-TGTGTGTG probe, fluorescence polarization. In short, it runs like this: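 Fluorescence polarization readout: labelled TG4xF oligo (10 nM) with 100 nM nucleocapsid protein, high-salt (250mM NaCl) Hepes pH 7.5 buffer containing zinc and fresh reducing agents. Compounds added by pin tool; incubation 1 hr, room temperature.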
For orientation: Polarisation of emitted light reports the rotation of a fluorescent probe.
Regarding `COc1ccccc1-c1ccc2ncnc(Nc3ccccc3)c2c1`, the Potency is > 20 µM (inactive).
In the case of `Fc1ccc(Nc2nc(-c3cccnc3)nc3ccccc23)cc1`, the Potency is > 20 µM (inactive).
`CN1CCN(c2ncc3ncc(=O)n(Cc4ccc(F)cc4)c3n2)CC1`: the Potency is > 20 µM (inactive).
With `COc1ccc(Oc2ncc3nc(-c4cccc(C#N)c4)c(=O)n(CCC#N)c3n2)cc1`, the Potency is > 20 µM (inactive).
On to `COc1ncc2nc(-c3cc(F)cc(F)c3)c(=O)n(C3CC3)c2n1`, for which the Potency was > 20 µM (inactive).
As for `CN1CCN(c2ncnc3ccc(-c4ccoc4)cc23)CC1`, the Potency was > 20 µM (inactive).
`c1ccc(CNc2ccnc(-c3cccnc3)n2)cc1`: the Potency was > 20 µM (inactive).
In the case of `COCCNc1ncnc2ccc(-c3cccc(OC)c3)cc12` it was > 20 µM (inactive); in that of `CN1CCN(c2ncnc3ccc(-c4ccc5c(c4)OCO5)cc23)CC1`, > 20 µM (inactive).
The value for `Cc1nc2cnc(N3CCOCC3)nc2n(CCC#N)c1=O` was > 20 µM (inactive); that for `Cc1ccccc1-c1ccc2ncnc(NC3CC3)c2c1` was > 20 µM (inactive); that for `CN(Cc1ccco1)c1ccnc(-c2cccc(C#N)c2)n1` was > 20 µM (inactive).
For the compound `N#CCCn1c(=O)c(-c2ccc(F)cc2)nc2cnc(N3CCOCC3)nc21`, the Potency was > 20 µM (inactive).
In the case of `COc1ccc(-n2c(=O)c(CCc3ccccc3)nc3cnc(N4CCNCC4)nc32)cc1` it was > 20 µM (inactive); in that of `Cn1cccc1C(=O)N1CCC2(CCN(C(=O)Nc3cccc(C#N)c3)CC2)CC1`, > 20 µM (inactive); in that of `O=C(Nc1cccc(F)c1)N1CCCC2(CCNCC2)C1`, > 4 µM (inactive).
The value for `CS(=O)(=O)N1CCC2(CCN(c3ccccn3)CC2)CC1` was > 20 µM (inactive); that for `O=c1c(-c2cc(F)cc(F)c2)nc2cnc(N3CCNCC3)nc2n1CCc1ccccc1` was > 20 µM (inactive); that for `Cc1ccccc1-c1cncnc1Nc1ccccc1` was > 20 µM (inactive).
The value for `CS(=O)(=O)Nc1cccc(-c2cncnc2NCc2ccccc2)c1` was > 20 µM (inactive).
As to `COc1ccc(CNc2ncnc3ccc(-c4ccoc4)cc23)c(OC)c1`, the Potency is > 20 µM (inactive).
In the case of `Cc1noc(C)c1C(=O)N1CCC2(CCN(C(=O)Nc3ccccc3)CC2)CC1`, the Potency was > 20 µM (inactive).
Consider `COc1ccc(C(=O)N2CCC[C@@]3(CCN(Cc4nccs4)C3)C2)cc1`, for which the Potency is > 20 µM (inactive).
As to `COc1ccccc1-c1ccc2ncnc(NC3CCNCC3)c2c1`, the Potency was > 20 µM (inactive).
For `Cc1nc2cnc(Oc3cccc(Cl)c3)nc2n(Cc2ccc(F)cc2)c1=O`, the Potency was > 20 µM (inactive).
With `FC(F)(F)c1ccccc1-c1nc(NC2CCNCC2)c2ccccc2n1`, the Potency was > 20 µM (inactive).
As to `Cc1ccccc1-c1ccc2ncnc(N(C)C)c2c1`, the Potency was > 20 µM (inactive).
For `Cn1cccc1C(=O)N1CCC2(CCN(Cc3nccs3)CC2)CC1`, the Potency is > 20 µM (inactive).
`CCNc1ncc2nc(-c3cc(F)cc(F)c3)c(=O)n(CCc3ccccc3)c2n1`: the Potency was > 20 µM (inactive).
The value for `CN1CCN(c2ncc3nc(-c4ccc(Cl)cc4)c(=O)n(Cc4cccs4)c3n2)CC1` was > 20 µM (inactive).
`c1cn(-c2ccnc(-c3ccc4c(c3)OCO4)n2)cn1`: the Potency was > 20 µM (inactive).
Consider `CCNc1ncc2nc(-c3cn(C)c4ccccc34)c(=O)n(-c3ccc(OC)cc3)c2n1`, for which the Potency was 3.86 µM (active).
Turning to `COc1cccc(-c2nccc(NCc3ccccc3OC)n2)c1`, the Potency was > 20 µM (inactive).
Take `O=c1c(-c2ccccc2)nc2cnc(Oc3cccc(Cl)c3)nc2n1C1CC1`: the Potency is > 20 µM (inactive).
As to `COc1ccccc1CNc1ncnc2ccc(-c3cccc(NS(C)(=O)=O)c3)cc12`, the Potency is > 20 µM (inactive).
In the case of `N#CCCn1c(=O)c(-c2ccc(Cl)cc2)nc2cnc(N3CCNCC3)nc21` it was > 20 µM (inactive).
Consider `COc1ccc(-c2nc3cnc(OC)nc3n(-c3ccc(OC)cc3)c2=O)cc1`, for which the Potency is > 20 µM (inactive).
With `CN1CCN(c2ccnc(-c3cccc(NS(C)(=O)=O)c3)n2)CC1`, the Potency is > 20 µM (inactive).
As for `Cc1noc(C)c1C(=O)N1CCC2(CCN(Cc3ccncc3)CC2)CC1`, the Potency was > 20 µM (inactive).
As for `COc1ncc2nc(C)c(=O)n(Cc3cccs3)c2n1`, the Potency was > 20 µM (inactive).
